Compounds without any hit were thinned out: in the full panel of roughly 83,000, 20% have a hit.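 How to read the values: 0–100, growth inhibition (40 = 60% inhibited); 0, no net growth; -100 to 0, cell death (-40 = 40% of starting cells died; -100 = all dead).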 Unmarked numbers belong to inactive results. Calls of active or inactive are those of the source.
These molecules were tested on ACHN renal (assay: NCI-60 one-dose screen, 48 h (100 = growth as untreated, 0 = no growth, -100 = all killed)). Settings: 10 µM unless noted.
Description: Growth inhibition of the ACHN human tumor cell line is measured as a screen for anti-cancer activity. Cells are grown in 96 well plates and exposed to the test compound for 48 hours. Compounds are tested at a single concentration, which is 10^-5 M for most compounds. The reported endpoint is percent growth (GI% or GIPRCNT), where numbers from 0 - 100% represent growth inhibition, and numbers from -100% - 0 represent cell death. For example, a value of 40 represents 60% growth inhibition. A value of 0 means no net growth occurred over the course of the experiment. A value of -40 indicates 40% of cells at the beginning of the experiment died by the end of the experiment. A value of -100 means all cells are dead at the end of the experiment.
NCI-60 Human Tumor Cell Lines Screen was performed using the standard one-dose NCI protocol, which is described in more detail at https://dtp.cancer.gov/discovery_development/nci-60/default.htm.
Compounds with GIPRCNT values below 10 were considered active. Activity score was based on GIPRCNT using the following formula: […]
Score is 0 for GIPRCNT values of 100 or above, 50 for GIPRCNT values of 0, and 100 for GIPRCNT values of -100.

| Structure (SMILES) | growth |
| --- | --- |
| COc1cc(/C=C/c2ccnc3ccccc23)cc(OC)c1OC | 54.7% |
| CN1CSC(=S)N(Cc2ccccc2)C1 | 102% |
| O=C(Cc1ccccc1)C(F)(F)F | 106% |
| O=C(c1ccccc1)c1ccc(O)c2ncccc12 | 18.5% |
| COC(=O)C(=[N+]=[N-])C(=O)c1ccc([N+](=O)[O-])o1 | 67.1% |
| Cc1nc(Sc2nc3ccc([N+](=O)[O-])cc3s2)sc1C | 11.4% |
| Oc1ccc(Cl)cc1C(c1cc(Cl)ccc1O)C(Cl)(Cl)Cl | -7.96% (active) |
| CC(C)=C1C=C2CC[C@@H]3[C@](C)(CCC[C@@]3(C)C(=O)O)[C@H]2CC1 | 104% |
| C/C(=N/NC(N)=S)c1ccc(C)cc1 | 96.6% |
| Clc1ccc(-n2ncc3c(NCCCN4CCOCC4)ncnc32)cc1 | 96.4% |
| CC(=O)c1c(O)c(C)c(O)c2c1OC1=CC(=O)C(C(C)=O)C(=O)C12C (stereo not given) | 89% |
| Cc1cc(C)c(C#N)c(Sc2nc(C)c([N+](=O)[O-])c(C)c2C#N)n1 | 39.3% |
| CCCCCCCCCCCCN1C(C)=CS/C1=C\C=C\c1scc(C)[n+]1CCCCCCCCCCCC | 38.6% |
| CCOC(=O)NC(/C=C/c1ccccc1)NC(=O)OCC | 109% |
| Cc1nc([N+](=O)[O-])c(Sc2nncc(-c3ccccc3)n2)n1C | 62.6% |
| Oc1ccc2c(c1)CCc1ccccc1-2 | 109% |
| CC1CC(C)(C)OB(OC(C)CC(C)(C)OB2OC(C)CC(C)(C)O2)O1 (stereo not given) | 108% |
| Oc1c(Cl)cc(Cl)cc1C=NCC1CCC(CN=Cc2cc(Cl)cc(Cl)c2O)CC1 (stereo not given) | 101% |
| NNc1cccc([N+](=O)[O-])c1 | 88.7% |
| CCCCCCCCc1cc(Cl)c(O)c(Cl)c1 | 103% |

| Structure (SMILES) | growth |
| --- | --- |
| c1ccc(C2NCCNC2c2ccccc2)cc1 (stereo not given) | 108% |
| O=C1/C(=C/c2ccccn2)CCc2ccccc21 | 104% |
| COc1cc2c(c(OC)c1OC)-c1ccc(NCc3ccccc3)c(=O)cc1[C@@H](NC(C)=O)CC2 | 28.8% |
| N#CC(=C1SCS1)[N+](=O)[O-] | 24.5% |
| Cc1ccc(Nc2ccc(O)c3c2C(=O)c2c(O)ccc(Nc4ccc(C)cc4)c2C3=O)cc1 | 100% |
| COc1ccc2c(c1)c(CC(=O)O)c(C)n2C(=O)c1ccc(Cl)cc1 | 95.3% |
| C/C(=N\NC(=S)N1CC2CCC(CC2)C1)c1ccccn1 | 15.1% |
| NC1=C(Br)C(=O)c2ncccc2C1=O | -7.81% (active) |
| O=C1CSC(=S)N1Cc1cccnc1 | 97.2% |
| CC(C)(C)CC(C)(C)c1ccc(OCCOCCSC(=N)N)cc1 | 33.5% |
| CCc1oc2ccccc2c1C(=O)c1cc(Br)c(O)c(Br)c1 | 84.2% |
| CC1C(c2ccccc2)OCCN1C(=S)Nc1ccc(S(=O)(=O)N2CCCCC2)cc1 (stereo not given) | 96.4% |
| N#CC1c2ccccc2C=CN1C(=O)CCCl (stereo not given) | -6.33% (active) |
| S=C=Nc1ccc(N2CCOCC2)cc1 | 96.1% |
| OC(Cc1cc(CC(O)(C(F)(F)F)C(F)(F)F)nc(CC(O)(C(F)(F)F)C(F)(F)F)c1)(C(F)(F)F)C(F)(F)F | 0.867% (active) |
| CCCCCCCCCCCCCCCCCC1=NCCCN1CCO | 112% |
| CCCCCC[C@@H](O)C/C=C\CCCCCCCC(=O)OCCOC | 100% |
| CCCCCCCCCCCC(=O)OC(C)C(=O)NCCCC (stereo not given) | 116% |
| CC(C)(C)c1ccc(O)c(-c2ccccc2)c1 | 102% |
| CC1(C)N=c2cc3c(cc2N1c1ccc(Cl)cc1)=Nc1ccccc1N3c1ccc(Cl)cc1 | 40.2% |

— PubChem BioAssay (NCI)
